Screens deposited in PubChem by National Center for Advancing Translational Sciences (NCATS).
Rows were chosen to be rich in hits. Some 8.9% of all compounds tested hit in one or more screens of this group.
SW480 rereplic: A quantitative high throughput screen for small molecules that induce DNA re-replication in SW480 colon adenocarcinoma cells; SW480 DNA re-replication, Hoechst DNA content imaging, 48 h; Potency, µM (titrated, usually from 46.1 µM), for the others: at the top dose re-replication activation, usual class: activators; actives 1.8% (n = 340,000); AID 624297, 2012; further: potency means the concentration at half of the fitted maximal effect; % of control where 0% means no effect; nearly all actives have a fitted effect of over 55% in size
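Hoechst fluorescence of nuclei (405 nm excitation, 500-530 nm emission) measured by plate-scanning imager after 48 hr compound exposure at 37 C; re-replication scored as increased number of nuclei with elevated intensity.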
KB-V1 cytotox: qHTS assay for MDR1-selective chemotherapeutics: Primary screen using the drug-selected MDR subline cells KB-V1. AID 1347076, 2019. KB-V1 MDR cells viability, CellTiter-Glo, 72 h. Potency, µM (doses to about 46.1 µM), actives largely listed as cytotoxic. actives 3.4% (n = 400,000); further: potency means the concentration at half of the fitted maximal effect; on the % scale 0 is the no-effect control and ±100 the full control effect; nearly all actives have a fitted effect of over 60% in size
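Cells of the MDR subline KB-V1 are plated, dosed with compound at multiple concentrations, and incubated 72 h at 37 degrees C; CellTiter-Glo is then added and luminescence read after 10 min.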
DRD3 antagonist: qHTS of D3 Dopamine Receptor Antagonist: qHTS | D3R cells, DiscoveRx beta-arrestin luminescence, antagonist mode; stronger effect = lower value | max response, negative = inhibition, % | actives 2.5% (n = 360,000); in the data active means max response below about -50%; inconclusive means no clear call, values can overlap the other calls; further: on the % scale 0 is the no-effect control and ±100 the full control effect
Target sequence (P35462 whole entry, looked up): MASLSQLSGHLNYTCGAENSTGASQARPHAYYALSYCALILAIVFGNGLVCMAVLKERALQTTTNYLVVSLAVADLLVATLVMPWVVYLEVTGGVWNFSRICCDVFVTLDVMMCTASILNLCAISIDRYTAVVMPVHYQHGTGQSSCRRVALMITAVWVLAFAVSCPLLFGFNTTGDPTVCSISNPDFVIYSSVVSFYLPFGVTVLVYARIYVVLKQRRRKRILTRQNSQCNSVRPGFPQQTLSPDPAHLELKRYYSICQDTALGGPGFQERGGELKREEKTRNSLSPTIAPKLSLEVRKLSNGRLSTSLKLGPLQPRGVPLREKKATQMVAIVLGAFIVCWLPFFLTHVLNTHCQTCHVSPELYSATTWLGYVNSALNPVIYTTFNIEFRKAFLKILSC
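Cells plated overnight at 1500 cells/well, then exposed to library compounds with dopamine controls for 90 minutes at 37 degrees C. DiscoveRx reagent added for 30–60 minutes at room temperature; luminescence read, quantitative HTS format.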
DRD3 agonist: qHTS of D3 Dopamine Receptor Agonist: qHTS; D(3) dopamine receptor (Homo sapiens), P35462; D3R DiscoveRx beta-arrestin cells, luminescence, 90 min; max activation, %; actives 0.58% (n = 410,000); in the data active means max activation above about 30%; further: 0% is about no effect
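Agonist mode: compounds and dopamine controls were applied to plated cells for 90 min at 37 degrees C after an overnight attachment at 1500 cells/well. Luminescent read-out followed 30 - 60 minutes at room temperature with DiscoveRx detection reagent.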
MCF10A rereplic: A quantitative high throughput screen for small molecules that induce DNA re-replication in MCF 10a normal breast cells | MCF 10A DNA re-replication, Hoechst nuclear intensity, 48 h | Potency, µM (highest dose often 46.1 µM), inactives show top-dose activity, positive = re-replication, actives largely listed as activators | actives 2.9% (n = 350,000); further: potency means the concentration at half of the fitted maximal effect; % of control where 0% means no effect; nearly all actives have a fitted effect of over 50% in size
KB-3-1 cytotox: qHTS assay for MDR1-selective chemotherapeutics: Primary screen using the parental adenocarcinoma cell KB-3-1. Potency, µM (doses to about 46.1 µM), hits mostly cytotoxic. actives 1.4% (n = 400,000). KB-3-1 viability, CellTiter-Glo ATP luminescence, 72 h; further: potency means the concentration at half of the fitted maximal effect; on the % scale 0 is the no-effect control and ±100 the full control effect; nearly all actives have a fitted effect of over 60% in size
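KB-3-1 cells, DMEM (no phenol red) + 10% FBS; compound by pin transfer, 72 h, 37 °C. Readout: CellTiter-Glo luminescence after 10 min. Data normalized, curve-fitted.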
* hit, by the source's call; i = inactive; ? = inconclusive; · = no result shown; ! = not confirmed by another sample. Unless noted, the call rests on the fitted dose curve; in most records, active means well fitted curve in the direction sought with a large enough effect; inconclusive means small, poorly fitted or top-dose-only effect, or another doubt; inactive means no such curve, though single readings can be large; an effect the other way counts as inactive or inconclusive.

SMILES	SW480 rereplic	KB-V1 cytotox	DRD3 antagonist	DRD3 agonist	MCF10A rereplic	KB-3-1 cytotox
Cc1nn(CC(=O)Nc2ccc(Cl)cc2)c(=O)c2cc(-c3ccccc3)nn12	15µM*	i	-5	-7	21µM*	i
Cc1cc2ncn(-c3ncnc4sc5c(c34)CCCC5)c2cc1C	3%	i	-10	0	-1%	i
Cn1nnnc1Sc1ncnc2scc(-c3ccc4c(c3)OCO4)c12	12%	i	·	·	23µM*	i
Cc1ccc(CCNC(=O)c2cc3c(=O)oc4ccccc4c3s2)cc1	·	i	·	3	·	i
CCN(CC)S(=O)(=O)c1cccc(C(=O)N[C@H](C(=O)Nc2nc3ccc(F)cc3s2)C(C)C)c1	?	5.8µM*	-13	-10	?	15µM*
CCCCn1c(SCC(=O)Nc2ccc(OCC)cc2)nc2ccsc2c1=O	·	·	·	-6	·	·
C(=C\c1ccccc1)/C=N/Nc1nc(N2CCCCC2)nc(N2CCCCC2)n1	-1%	?	10	2	2%	?
Cc1cc(C(=O)N/N=C/c2ccc(N(C)C)cc2)c2ccccc2n1	18µM*	?	-8	-2	7.1µM*	9.2µM*
COc1ccccc1C(=O)Nc1ccc2c(c1)nc(CCNC(=O)c1ccco1)n2C	5.2µM*	?	-18	-30	?	1.6µM*
COc1ccc(-c2oc3ncnc(NCCCN(C)C)c3c2-c2ccc(OC)cc2)cc1	?	i	-104*	-17	11%	?
N#C/C(=C/c1ccco1)C(N)=S	6%	i	?	-6	0%	i
Cc1ccc2onc(CNC(=O)NCc3ccc(Cl)cc3)c2c1	·	i	·	7	·	i
Cc1cc2nc(-c3cc(NC(=O)c4cc5ccccc5o4)ccc3Cl)oc2cc1C	·	i	·	-20	·	i
CCC(C)(C)n1nnnc1CN(Cc1cccs1)Cc1cc2cc(OC)ccc2[nH]c1=O	-2%	i	2	4	?	i
OC(COc1ccc(-c2ccccc2)cc1)CN1CCCCC1 (configuration not stated)	·	i	-12	-6	·	i
Cc1nn(C)c(Oc2ccccc2)c1CCNS(=O)(=O)c1ccc(Cl)cc1	1%	18µM*	33	1	10%	?
C#CCOCCOCCOCCNc1nc(N2CCN(C(=O)CCCCCCCCCCNC(=O)[C@H](CCCCN)n3cc(CCO)nn3)CC2)nc(N2CCN(C(=O)CCCCCCCCCCNC(=O)[C@H](CCCN=C(N)N)n3cc(C[C@@H](C)CC)nn3)CC2)n1	-7%	i	?	6	25%	?
CCCCCCN1C[C@H](O)[C@@H](n2cc(C3CC3)nn2)C[C@@H]1c1ccc(C)cc1	·	?	-30	-8	·	?
O=C(Nc1ccccc1)c1cccc(-c2nnc(-c3ccccc3)o2)c1	-9%	i	-4	-1	1%	i
CC(=O)N1CCc2c(sc3c2c(=O)n(-c2cc(Cl)ccc2C)c(=O)n3Cc2ccccc2F)C1	·	i	·	-18	·	i
Cc1ccc(C(=O)c2oc3ccccc3c2NC(=O)c2cc(-c3ccccc3O)n[nH]2)cc1	18µM*	i	-20	-6	9.2µM*	i
Cc1nc2ccccc2cc1OCc1ccc(Cl)cc1	1%	1.8µM*	27	0	?	2.6µM*
CCOC(=O)c1c(-c2cccs2)csc1NC(=O)CN1CC(C)OC(C)C1 (configuration not stated)	?	i	3	-14	21µM*	i
CC(C)Cn1c(N)c(C(=O)COC(=O)c2c(O)c(Cl)cc(Cl)c2Cl)c(=O)n(C)c1=O	5%	?	28	11	?	i
COc1ccccc1NS(=O)(=O)c1cc(C(=O)N2CC(C)CC(C)C2)ccc1C (configuration not stated)	3%	2.3µM*	?	26	-2%	i
SMILES	SW480 rereplic	KB-V1 cytotox	DRD3 antagonist	DRD3 agonist	MCF10A rereplic	KB-3-1 cytotox
CCc1ccc(NC(=O)CSc2nc(-c3ccccc3Cl)nc3c2Cc2c(CO)cnc(C)c2O3)cc1	·	i	·	26	·	i
CC(C(=O)O)c1cccc(Oc2ccccc2)c1 (configuration not stated)	-21%	i	-62*	-29	-17%	i
CCOc1ccccc1CNC(=O)CCn1cccn1	·	i	·	7	·	i
CC1(C)CC(=O)c2cc(OCC(=O)N3CCCCCC3)ccc2O1	-12%	18µM*	-71*	-12	9%	i
COc1cc(C(=O)NCc2ccc(OCCN(C)C)cc2)cc(OC)c1OC	-33%	i	-95*	-86	-10%	i
O=C(Nc1ccccc1Cl)c1cc(C2CCCCN2C(=O)c2cccs2)on1 (configuration not stated)	·	i	-13	-6	·	i
O=C(Nc1nc(-c2ccccn2)cs1)c1cc2ccccc2o1	?	?	-2	-8	?	?
